A selection follows.
aSyn 5UTR act: Activators via SNCA 5'UTR binding, MLPCN; actives 7.1% (n = 300,000); activity score, % (tested at 7.5 µM), hits read low; AID 1814; alpha-synuclein 5'UTR reporter, activators screen; in the data active means activity score below about -60%
An asterisk follows results filed as active.

SMILES	aSyn 5UTR act
COc1cccc2c(=O)c(C(=O)NCc3cccs3)c[nH]c12	-139*
OCCc1ccc(O)c(-n2nc3ccccc3n2)c1	-117*
COC(=O)c1sccc1NC(=O)c1cc2c(s1)CCCC2	-133*
Cc1ccc(C(=O)Cn2cnc3ccccc3c2=O)cc1C	-155*
COc1cccc(C(=O)NC(=S)Nc2cccnc2)c1	-153*
CCOc1ccc(N(CC(=O)Nc2ccccc2OCC)S(=O)(=O)c2c(C)noc2C)cc1	95
Cc1cc(C(=O)CN2C(=O)c3ccccc3S2(=O)=O)c(C)n1-c1ccccc1	120
COc1cccc(C2Nc3ccccc3C(=O)N2Cc2ccccc2)c1 (centres undefined)	79
COc1ccc(C(=O)Nc2ccccc2C(=O)N/N=C/c2ccco2)cc1	-79*
COc1ccc(Sc2cnn(-c3ccccc3)c(=O)c2Cl)cc1	-73*
CCOc1ccc(N(CC(=O)NCc2ccccc2C)S(C)(=O)=O)cc1	-91*
Cc1csc(NC(=O)c2ccc(Br)s2)n1	-102*
COC(=O)c1ccc2c(c1)C(C)(C)C(/C=C/c1ccc(O)cc1)=[N+]2C	119
CN(C)CCN(C(=O)c1ccc2c(c1)OCCO2)c1nc2c(Cl)cccc2s1	-97*
OCC(O)/C=N/Nc1nc2ccccc2s1 (centres undefined)	-72*
COc1nc(-c2ccccc2)ccc1-c1noc(-c2ccccc2F)n1	-109*
C=CCNC(=O)Cn1nnc(-c2ccc(-c3ccc(OC)cc3)cc2)n1	-129*
Cc1[nH]c2ccccc2c1N=Nc1ccccc1C(=O)O	-70*
CCCCCCSc1nsc(NC(C)=O)n1	-97*
COc1ccc(OC)c(NS(=O)(=O)c2ccc(N3CCCC3=O)cc2)c1	111
COc1cc(/C=N/n2cnnc2)ccc1OCc1ccc(C)cc1	-100*
O=C(/C=C\Nc1ccc2c(c1)OCO2)c1ccc2c(c1)OCO2	-175*
COc1ccccc1NC(CC(=O)c1ccccc1)C(=O)OCC(=O)c1ccc(C)cc1 (centres undefined)	-190*
O=C(CCS(=O)(=O)c1cccs1)NC1CCCCCC1	-139*
COc1ccc(-c2csc(C)n2)cc1	-100*
SMILES	aSyn 5UTR act
C/C(N)=C(/C#N)C(=O)CSc1ccccc1F	-115*
C/C(=N/O)c1cccc(N2Cc3ccccc3C2)c1	-74*
O=C(N/N=C/c1ccco1)Nc1ccccc1	-130*
CCOC(=O)CSC1=NC(=O)/C(=C\c2ccc(OC(C)=O)cc2)S1	-131*
Cc1ccc(NC(=O)c2cc(=O)c3ccccc3o2)cc1	-190*
CC1CCC(NC(=O)c2ccc3nc[nH]c3c2)CC1 (centres undefined)	-81*
CCS(=O)(=O)c1nc(S(=O)(=O)c2ccc(C)cc2)c(N2CC(C)OC(C)C2)s1 (centres undefined)	-105*
Cc1c(C(=O)N2CCc3ccccc3C2)oc2ccccc12	-98*
COc1ccc2c(c1)O[C@H](c1ccc3c(c1)OCO3)[C@@H](O)C2=O	-86*
CC(Cc1cccs1)NC(=O)c1cccs1 (centres undefined)	-80*
CC(C)(C)c1ccc(C(=O)O/N=C(\N)c2ccccn2)cc1	94
COc1ccc(CCNC(=O)Nc2ccccc2[N+](=O)[O-])cc1	-130*
COC(=O)c1cc(NC(=O)/C=C/c2ccccc2)ccc1O	-141*
COc1cccc(/C=N/Nc2ccc([N+](=O)[O-])cc2)c1O	-150*
Nc1c(-c2ccc(Cl)cc2)cnc2c(-c3ccc(F)cc3)cnn12	-95*
O=C(Nc1ccc2c(c1)CCC2)c1ccc(Br)o1	-157*
Cc1cccc(/C(N)=N/OC(=O)N2c3ccccc3Sc3ccccc32)c1	-70*
C(=N\NC1=Nc2cccc3cccc1c23)/c1ccccc1	-256*
O=C(Nc1ccc(Cl)cn1)c1ccc2ccccc2n1	-96*
CC[n+]1c(/C=C2\Sc3ccccc3N2C)ccc2cccc(C)c21	116
O=C(Nc1ccccn1)c1cccs1	-113*
Cc1ccc(C2CC(c3ccco3)=NN2S(C)(=O)=O)cc1 (centres undefined)	-63*
Cc1cc(C)n(-c2nc(NCCN(C)C)c3c4c(sc3n2)CCCC4)n1	116
Cc1csc(NC(=O)c2ccc[nH]c2=O)n1	-85*
O=C(Cn1cc(SCc2ccccc2Cl)c2ccccc21)N1CCOCC1	-163*
SMILES	aSyn 5UTR act
CN(C)/C=N/c1sc2c(c1C#N)CCCC2	-80*
O=C(N/N=C/c1ccc(OC(=O)c2cccs2)cc1)c1ccccn1	-98*
Cc1cc2nc(-c3ccc(SCC(=O)Nc4ccc5c(c4)OCCO5)nc3)[nH]c2cc1C	-207*
COCCCNCCCCOc1ccc(OCc2ccccc2)cc1	-69*
Cc1ccc(Nc2nc(NCCO)c3ccccc3n2)cc1C	-76*
N#C/C(=C\C=C\c1ccccc1[N+](=O)[O-])C(=O)NCc1ccccc1	-291*
Cc1ccc(C2C=NN(c3ccccc3)C2=O)cc1 (centres undefined)	-64*
O=C(CSc1nc(-c2ccc(F)cc2)cs1)NCCN1C(=O)CSC1=O	-62*
COc1ccc2c(c1)CCc1c(C(=O)N3CCCCCC3)noc1-2	-64*
CCOC(=O)C(C(=O)OCC)C1OC(=O)c2cc3c(cc21)C(=O)OC3C(C(=O)OCC)C(=O)OCC (centres undefined)	-77*
O=C(Nc1cccc(O)c1)c1ccc(S(=O)(=O)N2CCCCCC2)cc1	-68*
O=C1NC(c2cccc(Br)c2)=N/C1=C\c1ccco1	-106*
COc1cccc2cc(NC(=O)C3CCCCC3)c(=O)oc12	-162*
Nc1c(-c2cccc(Cl)c2)cnn1-c1ccccc1	-122*
N=c1n(CCN2CCOCC2)c2ccccc2n1CC(=O)c1ccc(Cl)c(Cl)c1	-66*
CC1C2CC(C/C2=N/NC(=O)c2cccs2)C1(C)C (centres undefined)	-74*
c1ccc(Nc2nc(-c3ccccn3)cs2)cc1	-145*
Cc1ccccc1-c1nc(-c2ccc(NC(=O)c3ccc(Br)o3)cc2)no1	-199*
CC1=C(CC(=O)c2ccccc2)C(=O)c2ccccc2C1=O	-79*
CN1CCN(c2nc(-c3cc4ccccc4o3)cs2)CC1	-142*
Cc1ccc(-c2nsc3c(N4CCC(C(N)=O)CC4)ncnc23)cc1	-99*
Cc1ccsc1C1NC(=O)c2c(sc3c2CCCC3)N1 (centres undefined)	-218*
Cc1cc(C)c2sc(N(CCCN(C)C)C(=O)c3ccc(S(=O)(=O)N(C)C4CCCCC4)cc3)nc2c1	53
COc1ccc(N(CC(=O)Nc2ccc3c(c2)OCCO3)S(C)(=O)=O)c(OC)c1	-71*
O=C(Nc1ccc2c(c1)OCO2)c1cc(-c2ccc(O)cc2)on1	-158*
SMILES	aSyn 5UTR act
Cc1c(C(=O)c2ccccc2)oc2ccc3ccccc3c12	-116*
COc1cccc(NC(=O)C(=O)NCC2CCCN2S(=O)(=O)c2ccccc2)c1 (centres undefined)	-216*
CCCOc1ccc2nc(NC(=O)OC)[nH]c2c1	84
CC(C)c1ccc(NC(=O)COc2ccccc2)cc1	-124*
CCn1c(NC(=S)Nc2ccccc2)nc2ccccc21	-106*
Cc1ccc(C(=O)CCC(=O)Nc2ccccc2F)cc1	-98*
O=C(Nc1ccn(Cc2ccc(Cl)cc2)n1)c1ccccc1	-149*
O=C(/C=C/c1c(F)cccc1Cl)N1CCc2ccccc2C1	-85*
CCCS(=O)(=O)c1nc(S(=O)(=O)c2ccc(C)cc2)c(N2CCC(C(N)=O)CC2)s1	-75*
COc1ccc(-c2nc3ccccc3s2)cc1O	85
O=C(Nc1nc2ccccc2[nH]1)C12CC3CC(CC(C3)C1)C2	-181*
O=[N+]([O-])c1ccc2nc(-c3ccccc3)oc2c1	-224*
Cn1c(C(=O)N2COCC2(C)C)cc2c(=O)n3ccccc3nc21	-81*
Cc1cc(NC(=O)CSc2ccc(-c3nc4cc(C)c(C)cc4[nH]3)cn2)no1	-100*
CCOC(=O)c1sc(NC(=O)Nc2ccc(Cl)cc2)cc1C	-135*
Cn1cc(CCNCc2cn[nH]c2-c2ccc(-c3ccccc3)cc2)cn1	-98*
CC/C(=N\NC(=O)c1ccoc1C)c1ccc(C)o1	-155*
CC(=O)Nc1ccc(-c2csc(Nc3ccccn3)n2)cc1	-161*

Source: PubChem BioAssay
